Pf growth 96h = P. falciparum growth inhibition at 96 hour, primary screen for plastid delayed-death inhibitors | P. falciparum luciferase reporter growth, 96 h | Potency, µM (highest dose often 28.7 µM), for the others: at the highest dose activity change, negative = inhibition, usual class: inhibitors | 320,000 tested, 6.9% active; note: % is set by controls: 0 for no effect and ±100 for the full control effect
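Compounds incubated with erythrocytes infected by luciferase-expressing P. falciparum (2% hematocrit, 0.05% parasitemia final) for 96 hours, 37 C in 5% CO2. Growth inhibition scored as decreased luciferase luminescence.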
Pf growth 48h = P. falciparum growth inhibition at 48 hours (one generation). P. falciparum luciferase growth in erythrocytes, 48 h. Potency, µM (highest dose often 28.7 µM), inactives show at the highest dose activity change, negative = inhibition, usual class: inhibitors. 310,000 tested, 5.9% active; note: % is set by controls: 0 for no effect and ±100 for the full control effect
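Compounds are pin-transferred into medium, infected erythrocytes (2% hematocrit, 0.1% parasitemia final) are added, and plates sit one parasite generation at 37 C in 5% CO2. Detection reagent is then added and luminescence measured.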
SARS PLP yeast = inhibitors of SARS-CoV papain-like protease in yeast. S. cerevisiae expressing SARS-CoV PLpro, growth rescue. Potency, µM (doses to about 32.9 µM), for inactives: top-dose activity, positive = growth rescue, hits mostly activators. 330,000 tested, 0.19% active. AID 485353; calls by dose curve; note: 0% is about no effect; nearly all actives have a fitted effect of over 55% in size
AMA1 RON2 block = disrupts binding of P. falciparum AMA1 to RON2. Potency, µM (titrated, usually from 58.2 µM), inactives show top-dose activity change, negative = inhibition, most hits filed as inhibitors. AID 720542. 360,000 tested, 0.2% active. AlphaScreen AMA1-biotinylated RON2 peptide binding;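 note: 0% = vehicle wells and -100% = peptide control; nearly all actives have a fitted effect of over 45% in size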
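AMA1 (3D7) with his tag at 25 nM final met compounds first, then biotinylated RON2 peptide at 25 nM; detection used donor plus acceptor beads, 10 µg/mL apiece, read by AlphaScreen after 30 min at room temperature.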
Active calls of the source: *; ? = inconclusive; . = no result given; [ ] = dose if it differs, or a comment. Rows were chosen to be rich in hits. Some 9.4% of all compounds tested hit in one or more screens of this group. Unless noted, calls come from the whole dose curve; as a rule, active = well fitted curve in the direction sought with a large enough effect; inconclusive = small, poorly fitted or top-dose-only effect, or another doubt; inactive = no such curve, though single readings can be large; an effect the other way counts as inactive or inconclusive. Potency is the fitted concentration of half-maximal effect.

SMILES	Pf growth 96h	Pf growth 48h	SARS PLP yeast	AMA1 RON2 block
CCN(CC)S(=O)(=O)c1ccc(N2CCCCC2)c(NC(=O)/C=C/c2cc(OC)c(OC)c(OC)c2)c1	10µM*	?	11%	7%
COC(=O)c1cccc(C23CC4(C2)[C@H](CN(C)[C@@H]4c2ccccc2)C3c2ccccc2)c1 (some centres undefined)	?	12µM*	4%	?
C[C@@]12C(=O)N(CCc3c[nH]c4ccccc34)CC(=O)N1[C@H]1c3ccccc3OC[C@@H]1[C@@H]2c1ccccc1	6.6µM*	12µM*	?	-22%
Cc1ccc(-c2[nH]n3c(=O)c4c(nc3c2C)CCCC4)cc1	-28%	0.046µM*	-1%	-18%
Cc1cccc(NC(=O)C[n+]2ccccc2)c1	?	52%	-1%	11%
Cc1sc(NC(=O)CCl)c(C(=O)c2ccccc2)c1C	92%	13µM*	-16%	-10%
CCOCc1c(C(=O)Nc2cc(OCC)c(N3CCOCC3)cc2OCC)oc2ccccc12	?	35%	-5%	2%
COc1ccc(CNCC(O)(c2ccc(F)cc2)c2ccc(F)cc2)cc1OC	2.9µM*	4.1µM*	-2%	9%
COc1ccccc1-c1ccc(=O)n(CC(=O)NC(C)(C)C)n1	7.4µM*	46%	0%	-8%
Cc1cccc(-c2n[nH]c(=S)n2Cc2ccccc2)c1	-17%	6%	8.9µM*	0%
COc1ccc(Cl)cc1NC(=O)c1cccc(NC(=O)CCC(=O)O)c1	?	8%	23%	5%
O=c1[nH]c(=O)n(C2CCCCCC2)c(O)c1C=NCc1ccc(F)cc1	-2%	?	-2%	24%
COc1ccc(Cn2nnnc2C(c2cccs2)N2CCSCC2)cc1 (centres undefined)	.	?	-8%	28%
CCCc1cc(-c2n[nH]c(=S)n2C(C)c2ccccc2)cs1 (centres undefined)	.	-14%	22µM*	58%
O=C(CSc1nnc(-c2ccccc2)o1)Oc1ccc(Br)cc1	22%	.	3%	0%
CCN(CC)S(=O)(=O)c1ccc(OC)c(NS(=O)(=O)Cc2ccccc2)c1	12µM*	-9%	-4%	-2%
COc1cc(/C=C/C(=O)Nc2ccc(N3CCCCC3)c(S(=O)(=O)Nc3ccccc3Cl)c2)cc(OC)c1OC	4.1µM*	13µM*	5%	12%
Cc1ccc(Cl)c(OCC(=O)Nc2ccccc2N2CCCCC2)c1	?	15µM*	.	22%
CCOC(=O)C1=C(C)NC(=O)NC1c1cc2c(cc1Br)OCO2 (centres undefined)	-4%	9.3µM*	-4%	3%
CC(=O)OCc1nc2sc(C)c(C)c2c(=O)[nH]1	?	-19%	-20%	-9%
COC(=O)c1cc(OC)c(OC)cc1NC(=O)CC1CCCCC1	19%	10µM*	-10%	0%
C/C(=C\c1ccc(N)cc1)c1nc2ccccc2[nH]1	-3%	9%	-1%	-2%
c1ccc(-c2ccc(C(c3ccccc3)n3ccnc3)cc2)cc1 (centres undefined)	4.8µM*	2.1µM*	-67%	-22%
Cc1ccc(C(=O)NCc2ccco2)cc1S(=O)(=O)Nc1cccc(C)c1C	-33%	.	8%	-5%
Cc1nc(C(=O)Nc2ccccc2)sc1C1(C)CC(c2cccc([N+](=O)[O-])c2)=NO1 (centres undefined)	-8%	?	-1%	-18%
SMILES	Pf growth 96h	Pf growth 48h	SARS PLP yeast	AMA1 RON2 block
CC(=O)Nc1ccc(-n2cnnn2)cc1	-12%	16%	-1%	-14%
O=C(O)[C@H]1CCCN1S(=O)(=O)c1cccc2cccnc12	23%	?	-3%	1%
CSCC[C@H](NC(=O)NCc1ccccc1F)C(=O)O	9%[5.75 µM]	7%	4%	-3%
CCc1ccc(NC(=O)Cc2ccc(-n3cccc3)cc2)cc1	2.1µM*	20%	6%	6%
Cc1cc2oc(=O)cc(CN3CCN(S(=O)(=O)c4cccs4)CC3)c2cc1C	7.4µM*	?	7%	0%[11.6 µM]
Cc1cc2oc(=O)cc(CN3CCCCC3)c2cc1C	4%	17%	1%	0%
CCCNC(=O)C(Cc1ccccc1)NC(=O)c1cccc([N+](=O)[O-])c1 (centres undefined)	?	8.3µM*	6%	-1%
COC(=O)NC(=S)Nc1ccc(Oc2ccc(Cl)cc2Cl)c(Cl)c1	13µM*	?	7%	82%
O=C(COC(=O)CNS(=O)(=O)c1ccc(Br)cc1Cl)NC1CC1	34%	22%	-5%	3%
COc1ccccc1NS(=O)(=O)c1cc(NC(=O)Nc2ccc(Cl)cc2Cl)ccc1N1CCCCC1	?	?	10%	7%
COC(=O)/C(=C\c1ccc(O)cc1)c1nc2ccccc2[nH]1	158%	38%	-7%	15%
O=C(O)CN(c1ccc(F)cc1)S(=O)(=O)c1ccc2c(c1)OCCO2	-5%	45%	7%	-6%
CCCCOC(=O)CSc1n[nH]c(=O)[nH]c1=O	13µM*	.	11%	1%
COCc1nnc(NC(=O)c2ccc(OC)cc2OC)s1	50%	106%	0%	-1%
O=C(C1CCN(S(=O)(=O)c2ccc(F)cc2)CC1)N1CC=C(c2ccccc2)CC1	-5%	10µM*	-2%	2%
CC(Sc1nc(-c2ccccc2)cc(C(F)(F)F)n1)C(=O)N1CCOCC1 (centres undefined)	1.7µM*	?	?	9%
CNS(=O)(=O)c1ccc(N=Cc2c(O)n(-c3ccc(C)cc3)c(=O)[nH]c2=O)cc1	57%	84%	-1%	7%
CCCCCCCCCCCC[n+]1ccc2ccccc2c1	3µM*	0.3µM*	.	.
COc1ccc(S(=O)(=O)Nc2ccc3c(c2)C(=O)N([C@H](C)CO)C[C@H](C)[C@@H](CN(C)C(=O)Nc2ccc4c(c2)OCO4)O3)cc1	.	.	-1%	-2%
COC(=O)C1=C(c2ccc(F)cc2OCc2ccccc2)C[C@@H]2CC[C@H]1N2C(=O)NCc1ccc(OC)cc1	?	13µM*	3%	-4%
CCOC(=O)C1CCN(CC(=O)Nc2c(C(=O)OC)[nH]c3cccc(Cl)c23)CC1	-3%	-18%	4%	6%
COCCC(=O)N1CCC(Oc2ccc(C(=O)NCCCC3CCCC3)cc2)CC1	12µM*	-17%	1%	-14%
CC1=C(C(=O)OCC(C)C)C(c2cc3c(cc2Br)OCO3)NC(=O)N1C (centres undefined)	-23%	10µM*	-5%	14%
Cc1ccc(NC(=O)C2=CCN(S(=O)(=O)c3ccc(F)cc3)CC2)c(C)c1	0.33µM*	13%	7%	-11%
O=C(Nc1ccc(Nc2ccccc2)cc1)C1CC1	32%	?	-23%	-2%
Nc1nc(Cl)cc(=O)n1Cc1ccc(Cl)cc1	.	.	.	-6%
CC(NS(=O)(=O)c1ccc(OCC(=O)Nc2cccc([N+](=O)[O-])c2)cc1)c1ccccc1 (centres undefined)	-34%	10µM*	-1%	-10%
